# Data published in publication PMC8384837, “Expanding the binding specificity for RNA recognition by a PUF domain”.
# Experiments:
# Test in all cases: yeast three-hybrid, YBZ-1, SC-Leu-His + 0.5 mM 3-AT, 4 days
# Settings in all cases: tags: N-Gal4 AD-HA kept; label: inside an RPR1-promoter hybrid RNA with tandem MS2 sites; ssRNA
# [1] = target: PUM1 PUF domain R4-VPS (Homo sapiens, UniProt Q14671 828-1176, N971V;H972P;Q975S)
# Procedure, shortened: (§1)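 Each repeat of the Pumilio-1 PUF domain was randomized at its three base-contacting residues, and these libraries were co-expressed from a centromeric plasmid with matching RNA elements in strain YBZ-1. After four days on SC-Leu (input) or SC-Leu-His + 0.5 mM 3-AT (selection), the repeat regions were PCR-amplified and Illumina-sequenced. The interaction score compares variant frequency between input and selection as a log change, computed in log2 with a pseudocount of 1 for absent variants.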
# [2] = target: PUM1 PUF domain R4-SNS (Homo sapiens, UniProt Q14671 828-1176, N971S;H972N;Q975S)
# Procedure, shortened: as §1
# [3] = target: PUM1 PUF domain R4-VCA (Homo sapiens, UniProt Q14671 828-1176, N971V;H972C;Q975A)
# Procedure, shortened: as §1
# [4] = target: PUM1 PUF domain R5-KHI (Homo sapiens, UniProt Q14671 828-1176, C1007K;R1008H;Q1011I)
# Procedure, shortened: as §1
# [5] = target: PUM1 PUF domain R8-NWR (Homo sapiens, UniProt Q14671 828-1176, Y1123W;Q1126R)
# Procedure, shortened: as §1
# [6] = target: PUM1 PUF domain R8-IRR (Homo sapiens, UniProt Q14671 828-1176, N1122I;Y1123R;Q1126R)
# Procedure, shortened: as §1
# [7] = target: PUM1 PUF domain R7-RYP (Homo sapiens, UniProt Q14671 828-1176, S1079R;N1080Y;E1083P)
# Procedure, shortened: as §1
# [8] = target: T1, PUM1 PUF domain R6-VWS (Homo sapiens, UniProt Q14671 828-1176, N1043V;Y1044W;Q1047S)
# T1 sequence: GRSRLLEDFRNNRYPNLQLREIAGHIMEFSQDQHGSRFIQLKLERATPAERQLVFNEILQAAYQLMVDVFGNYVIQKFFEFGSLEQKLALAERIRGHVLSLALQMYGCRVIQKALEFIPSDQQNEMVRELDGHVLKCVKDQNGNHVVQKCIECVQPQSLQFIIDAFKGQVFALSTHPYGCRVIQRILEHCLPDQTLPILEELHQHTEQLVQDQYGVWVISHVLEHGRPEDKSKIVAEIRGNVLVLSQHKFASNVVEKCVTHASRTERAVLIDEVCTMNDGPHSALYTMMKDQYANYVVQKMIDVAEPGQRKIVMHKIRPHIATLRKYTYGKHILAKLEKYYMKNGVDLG
# Procedure, shortened: as §1
# [9] = target: PUM1 PUF domain R1-NYS (Homo sapiens, UniProt Q14671 828-1176, S863N;R864Y;Q867S)
# Procedure, shortened: as §1
# [10] = target: PUM1 PUF domain R1-YFR (Homo sapiens, UniProt Q14671 828-1176, S863Y;R864F;Q867R)
# Procedure, shortened: as §1
# [11] = target: PUM1 PUF domain R5-TYF (Homo sapiens, UniProt Q14671 828-1176, C1007T;R1008Y;Q1011F)
# Procedure, shortened: as §1
sequence,measurement,setting,value
GGCUAGAACUAGUGGAUCCCCCGGCGCCCGGCGGCUCGAGCCCGGGUAAGUGUAUAUAGUCUGCAUGCCGCCGGGCGCCAUGCCUGCAGGUCGACUCUAGAAAACAUG,binding signal,[1],2.93 log2 enrichment (interaction score)
same,binding signal,[2],2.15 log2 enrichment (interaction score)
same,binding signal,[3],2.82 log2 enrichment (interaction score)
GGCUAGAACUAGUGGAUCCCCCGGCGCCCGGCGGCUCGAGCCCGGGUAAGUGUGAAUAGUCUGCAUGCCGCCGGGCGCCAUGCCUGCAGGUCGACUCUAGAAAACAUG,binding signal,[4],4.47 log2 enrichment (interaction score)
GGCUAGAACUAGUGGAUCCCCCGGCGCCCGGCGGCUCGAGCCCGGGUAAGUGUACAUAGUCUGCAUGCCGCCGGGCGCCAUGCCUGCAGGUCGACUCUAGAAAACAUG,binding signal,[1],2.28 log2 enrichment (interaction score)
same,binding signal,[2],0.99 log2 enrichment (interaction score)
GGCUAGAACUAGUGGAUCCCCCGGCGCCCGGCGGCUCGAGCCCGGGUAAGCGUAAAUAGUCUGCAUGCCGCCGGGCGCCAUGCCUGCAGGUCGACUCUAGAAAACAUG,binding signal,[5],3.79 log2 enrichment (interaction score)
same,binding signal,[6],2.44 log2 enrichment (interaction score)
GGCUAGAACUAGUGGAUCCCCCGGCGCCCGGCGGCUCGAGCCCGGGUAAGUCUAAAUAGUCUGCAUGCCGCCGGGCGCCAUGCCUGCAGGUCGACUCUAGAAAACAUG,binding signal,[7],5.27 log2 enrichment (interaction score)
GGCUAGAACUAGUGGAUCCCCCGGCGCCCGGCGGCUCGAGCCCGGGUAAGUGAAAAUAGUCUGCAUGCCGCCGGGCGCCAUGCCUGCAGGUCGACUCUAGAAAACAUG,binding signal,[8],7.2 log2 enrichment (interaction score)
GGCUAGAACUAGUGGAUCCCCCGGCGCCCGGCGGCUCGAGCCCGGGUAAGUGUAAAUUGUCUGCAUGCCGCCGGGCGCCAUGCCUGCAGGUCGACUCUAGAAAACAUG,binding signal,[9],3.41 log2 enrichment (interaction score)
same,binding signal,[10],6.74 log2 enrichment (interaction score)
GGCUAGAACUAGUGGAUCCCCCGGCGCCCGGCGGCUCGAGCCCGGGUAAGUGUUAAUAGUCUGCAUGCCGCCGGGCGCCAUGCCUGCAGGUCGACUCUAGAAAACAUG,binding signal,[11],1.26 log2 enrichment (interaction score)
